# Source: PubChem BioAssay (EPA / NIEHS)
# Inconclusive results are not listed. Active and inactive are the calls of the source. How the source made its calls: active means hit-call score of the fitted dose curve at least 0.9, where 1 is the maximum; inconclusive means response in the unintended direction; inactive means score below 0.9.
# Legend:
# [1] = target: human Neurokinin, NK2 Receptor, TACR2 (gene 6865) (UniProt P21452); assay: NVS_GPCR_hNK2: NovaScreen (NVS) G Protein-Coupled Receptor Assay for human Neurokinin, NK2 Receptor (AID 2283278);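 further: actives reduce bound radioligand signal relative to DMSO baseline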
# human Neurokinin, NK2 Receptor, TACR2 (gene 6865), sequence (P21452 whole entry, looked up): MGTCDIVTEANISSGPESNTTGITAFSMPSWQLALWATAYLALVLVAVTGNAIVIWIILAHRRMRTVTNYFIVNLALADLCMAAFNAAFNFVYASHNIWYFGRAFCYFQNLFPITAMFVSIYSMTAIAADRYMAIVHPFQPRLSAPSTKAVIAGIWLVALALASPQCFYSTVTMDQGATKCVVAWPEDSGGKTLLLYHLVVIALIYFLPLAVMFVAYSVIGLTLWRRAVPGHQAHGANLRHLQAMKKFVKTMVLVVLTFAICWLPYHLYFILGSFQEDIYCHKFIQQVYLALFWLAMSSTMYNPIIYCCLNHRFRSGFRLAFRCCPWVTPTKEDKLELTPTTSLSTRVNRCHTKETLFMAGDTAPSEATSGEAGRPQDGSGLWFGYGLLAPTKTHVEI
# Description: NVS_GPCR_hNK2 is a biochemical, single-readout assay that uses extracted gene-proteins from CHO in a cell-free assay. Measurements were taken 4 hours after chemical dosing in a 96-well plate.NVS_GPCR_hNK2 is one of one assay component(s) measured or calculated from the NVS_GPCR_hNK2 assay. It is designed to make measurements of radioligand binding, a form of binding reporter, as detected with scintillation counting signals by Filter-based radiodetection technology.Data from the assay component NVS_GPCR_hNK2 was analyzed into 1 assay endpoint. This assay endpoint, NVS_GPCR_hNK2, was analyzed in the positive analysis fitting direction relative to DMSO as the negative control and baseline of activity. Using a type of binding reporter, loss-of-signal activity can be used to understand changes in the binding as they relate to the gene TACR2. Furthermore, this assay endpoint can be referred to as a primary readout, because the performed assay has only produced 1 assay endpoint. To generalize the intended target to other relatable targets, this assay endpoint is annotated to the gpcr intended target family, where the subfamily is rhodopsin-like receptor.
# Binding assays used specific radioligands (tritiated, iodinated) with non-radioactive competitive displacement ligands in agonist or antagonist protocols (as indicated) and various reference compounds and inhibitors to titrate specific binding to receptors and transporters. Most enzyme assays (CYPs, kinases, phosphatases, proteases, HDACs) used recombinant protein and specific substrates (fluorescence mostly, some colorimetric and radioactive) and inhibitors, followed by a biochemical separation of substrate and product. All assays for the biochemical HTS were initially run in duplicate at a single concentration (10 uM for CYP450 assays and 25 uM for all others). […] Each assay was run with positive and negative controls, and concurrent controls on every plate. The follow-up (secondary) screen tested active chemical-pairs in concentration series, as well as a few additional assays not tested in the primary screen, some selected negative inactives, and several cases re-run in the concentration series for confirmatory purposes.
# [2] = target: human Thromboxane A2 Receptor (TXA2), TBXA2R (gene 6915) (UniProt P21731); assay: NVS_GPCR_hTXA2: NovaScreen (NVS) G Protein-Coupled Receptor Assay for human Thromboxane A2 Receptor (TXA2) (AID 2283282);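 further: actives reduce bound radioligand signal relative to DMSO baseline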
# human Thromboxane A2 Receptor (TXA2), TBXA2R (gene 6915), sequence (P21731 whole entry, looked up): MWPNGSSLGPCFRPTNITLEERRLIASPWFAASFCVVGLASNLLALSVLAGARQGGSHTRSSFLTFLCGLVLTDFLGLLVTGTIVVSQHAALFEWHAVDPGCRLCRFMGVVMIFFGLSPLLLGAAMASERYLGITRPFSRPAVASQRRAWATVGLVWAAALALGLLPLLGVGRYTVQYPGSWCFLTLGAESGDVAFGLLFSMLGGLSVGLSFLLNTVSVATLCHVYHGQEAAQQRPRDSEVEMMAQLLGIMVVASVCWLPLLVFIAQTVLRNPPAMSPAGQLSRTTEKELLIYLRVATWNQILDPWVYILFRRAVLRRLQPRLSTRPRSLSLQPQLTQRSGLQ
# How it was run: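 Human platelet-derived receptor preparation incubated with test chemical and radiolabelled ligand for 1 hour, cell-free. Bound label was separated by filtration and counted; displacement relative to DMSO controls gave activity, screened at 25 uM, then titrated.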
# [3] = target: guinea pig Opioid, Kappa 1 Receptor (OpiateK), OPRK1 (gene 100135587) (UniProt P41144); assay: NVS_GPCR_gOpiateK: NovaScreen (NVS) G Protein-Coupled Receptor Assay for guinea pig Opioid, Kappa 1 Receptor (OpiateK) (AID 2283252);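 further: radioligand displacement from kappa opioid receptor in guinea pig cerebellar membranes; active means reduced radioligand binding relative to DMSO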
# guinea pig Opioid, Kappa 1 Receptor (OpiateK), OPRK1 (gene 100135587), sequence (P41144 whole entry, looked up): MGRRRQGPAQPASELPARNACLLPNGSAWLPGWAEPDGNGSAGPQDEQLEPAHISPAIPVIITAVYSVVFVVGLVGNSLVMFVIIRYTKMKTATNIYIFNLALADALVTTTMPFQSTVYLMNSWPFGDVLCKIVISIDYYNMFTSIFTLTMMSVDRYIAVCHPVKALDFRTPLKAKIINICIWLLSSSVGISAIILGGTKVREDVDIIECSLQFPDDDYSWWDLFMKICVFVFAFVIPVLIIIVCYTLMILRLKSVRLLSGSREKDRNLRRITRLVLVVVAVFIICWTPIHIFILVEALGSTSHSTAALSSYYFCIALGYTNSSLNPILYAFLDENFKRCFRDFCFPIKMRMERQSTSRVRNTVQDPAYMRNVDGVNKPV
# How it was run: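 Guinea pig cerebellar membranes were incubated with a radioligand for 2 h after compound addition; bound radioactivity was read by filter-based scintillation counting. Loss of specific binding relative to DMSO baseline defined activity; primary screen at 25 uM in duplicate.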
# [4] = target: Muscarinic acetylcholine receptor M2 (Homo sapiens) (UniProt P08172); assay: NVS_GPCR_hM2: NovaScreen (NVS) G Protein-Coupled Receptor Assay for human Muscarinic, M2 Receptor (AID 2283273)
# Muscarinic acetylcholine receptor M2 (Homo sapiens), sequence (P08172 whole entry, looked up): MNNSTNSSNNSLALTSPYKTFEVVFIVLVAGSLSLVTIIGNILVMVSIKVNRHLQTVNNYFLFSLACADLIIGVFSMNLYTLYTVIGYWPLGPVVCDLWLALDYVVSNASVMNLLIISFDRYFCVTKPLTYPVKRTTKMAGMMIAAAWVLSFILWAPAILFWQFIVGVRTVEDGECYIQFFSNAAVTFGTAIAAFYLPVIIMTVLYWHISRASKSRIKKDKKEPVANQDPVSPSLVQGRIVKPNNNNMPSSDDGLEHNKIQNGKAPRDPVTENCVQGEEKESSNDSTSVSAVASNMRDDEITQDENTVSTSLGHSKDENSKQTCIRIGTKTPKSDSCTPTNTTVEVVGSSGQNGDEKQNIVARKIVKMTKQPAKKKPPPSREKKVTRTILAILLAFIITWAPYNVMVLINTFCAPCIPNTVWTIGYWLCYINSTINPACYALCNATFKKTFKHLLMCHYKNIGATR
# How it was run: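 Cell-free radioligand binding using membranes from CHO cells expressing the receptor; filter-based scintillation counting after 1 hour of compound exposure. Loss of specific binding relative to DMSO baseline; primary screen at 25 uM in duplicate, actives then run in concentration series.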
# [5] = target: human Adenosine A2a Receptor (AdoRA2a), ADORA2A (gene 135) (UniProt P29274); assay: NVS_GPCR_hAdoRA2a: NovaScreen (NVS) G Protein-Coupled Receptor Assay for human Adenosine A2a Receptor (AdoRA2a) (AID 2283256)
# human Adenosine A2a Receptor (AdoRA2a), ADORA2A (gene 135), sequence (P29274 whole entry, looked up): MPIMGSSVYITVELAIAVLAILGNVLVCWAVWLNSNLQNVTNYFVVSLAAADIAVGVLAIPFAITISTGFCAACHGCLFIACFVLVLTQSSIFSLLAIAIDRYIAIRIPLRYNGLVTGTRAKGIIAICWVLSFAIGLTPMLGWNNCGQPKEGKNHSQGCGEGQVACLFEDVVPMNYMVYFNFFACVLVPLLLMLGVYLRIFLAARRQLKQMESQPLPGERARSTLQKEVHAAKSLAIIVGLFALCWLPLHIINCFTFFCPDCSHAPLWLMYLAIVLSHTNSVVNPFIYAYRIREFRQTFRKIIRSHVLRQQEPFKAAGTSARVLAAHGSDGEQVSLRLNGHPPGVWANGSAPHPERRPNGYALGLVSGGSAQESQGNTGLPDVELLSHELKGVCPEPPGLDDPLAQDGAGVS
# How it was run: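 Radioligand displacement on HEK293-derived membrane protein, cell-free; filter-based scintillation counting 1.5 hours after dosing, loss of signal vs DMSO. Single-point duplicate screen at 25 uM, actives retested in concentration series.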
# [6] = target: D(1A) dopamine receptor (Homo sapiens) (UniProt P21728); assay: NVS_GPCR_hDRD1: NovaScreen (NVS) G Protein-Coupled Receptor Assay for human Dopamine Receptor D1 (DRD1) (AID 2283269)
# D(1A) dopamine receptor (Homo sapiens), sequence (P21728 whole entry, looked up): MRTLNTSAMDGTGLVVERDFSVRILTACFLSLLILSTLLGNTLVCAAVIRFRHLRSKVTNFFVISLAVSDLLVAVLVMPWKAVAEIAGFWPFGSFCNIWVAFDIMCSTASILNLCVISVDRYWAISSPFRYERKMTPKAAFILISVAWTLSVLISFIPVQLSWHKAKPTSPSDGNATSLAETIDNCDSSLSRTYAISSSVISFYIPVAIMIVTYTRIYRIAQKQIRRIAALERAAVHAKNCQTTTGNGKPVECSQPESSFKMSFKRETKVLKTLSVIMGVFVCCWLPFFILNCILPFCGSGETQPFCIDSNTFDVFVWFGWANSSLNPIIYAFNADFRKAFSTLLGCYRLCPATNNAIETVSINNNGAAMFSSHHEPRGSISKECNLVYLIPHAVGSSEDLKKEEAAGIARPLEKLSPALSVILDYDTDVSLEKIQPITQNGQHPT
# How it was run: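 Cell-free competition with radioligand, filter-trapped and scintillation-counted 1 h post-dose, using HEK293-derived human D1 preparation. Duplicate single-point testing at 25 uM first, then concentration series for actives; DMSO served as baseline, loss-of-signal scored.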
# [7] = target: human Opioid Receptor Mu (Opiate Mu), OPRM1 (gene 4988) (UniProt P35372); assay: NVS_GPCR_hOpiate_mu: NovaScreen (NVS) G Protein-Coupled Receptor Assay for human Opioid Receptor Mu (Opiate Mu) (AID 2283290);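 further: hits lower bound tracer signal versus DMSO meaning displacement of the ligand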
# human Opioid Receptor Mu (Opiate Mu), OPRM1 (gene 4988), sequence (P35372 whole entry, looked up): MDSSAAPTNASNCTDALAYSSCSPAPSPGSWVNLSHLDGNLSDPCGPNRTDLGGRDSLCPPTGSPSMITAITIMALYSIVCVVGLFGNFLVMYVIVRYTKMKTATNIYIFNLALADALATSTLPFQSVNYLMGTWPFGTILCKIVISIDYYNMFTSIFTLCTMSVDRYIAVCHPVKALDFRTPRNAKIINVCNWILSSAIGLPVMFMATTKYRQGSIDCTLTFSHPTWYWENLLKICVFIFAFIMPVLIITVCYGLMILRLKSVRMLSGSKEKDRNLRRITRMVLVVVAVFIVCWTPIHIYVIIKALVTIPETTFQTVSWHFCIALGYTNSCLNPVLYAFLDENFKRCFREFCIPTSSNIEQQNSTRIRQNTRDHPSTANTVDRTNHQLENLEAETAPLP
# How it was run: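 Primary screen in duplicate at 25 uM, with actives followed in concentration series. CHO-derived receptor membranes, cell-free; bound radioligand read by scintillation counting after filtration at 2.5 h, decrease scored against DMSO.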
# [8] = target: guinea pig Leukotriene D4 Receptor (LTD4), CYSLTR1 (gene 100135514) (UniProt Q2NNR5); assay: NVS_GPCR_gLTD4: NovaScreen (NVS) G Protein-Coupled Receptor Assay for guinea pig Leukotriene D4 Receptor (LTD4) (AID 2283248)
# guinea pig Leukotriene D4 Receptor (LTD4), CYSLTR1 (gene 100135514), sequence (Q2NNR5 whole entry, looked up): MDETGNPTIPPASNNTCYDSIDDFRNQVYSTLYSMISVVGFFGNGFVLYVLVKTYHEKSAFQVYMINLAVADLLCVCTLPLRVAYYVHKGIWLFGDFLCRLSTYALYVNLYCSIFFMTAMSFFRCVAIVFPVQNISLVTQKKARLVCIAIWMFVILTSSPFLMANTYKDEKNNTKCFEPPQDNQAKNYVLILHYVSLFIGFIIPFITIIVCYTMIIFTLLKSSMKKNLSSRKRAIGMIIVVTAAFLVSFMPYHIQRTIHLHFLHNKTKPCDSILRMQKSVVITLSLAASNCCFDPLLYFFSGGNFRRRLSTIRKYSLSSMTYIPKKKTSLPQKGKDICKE
# How it was run: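 Radioligand displacement on guinea pig lung membranes, 1 h incubation, filtration and scintillation counting; DMSO as negative control. Duplicate 25 uM primary screen, then singleton concentration-response up to 50 uM.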
# [9] = target: human Adenosine A1 Receptor (AdoRA1), ADORA1 (gene 134) (UniProt P30542); assay: NVS_GPCR_hAdoRA1: NovaScreen (NVS) G Protein-Coupled Receptor Assay for human Adenosine A1 Receptor (AdoRA1) (AID 2283254)
# human Adenosine A1 Receptor (AdoRA1), ADORA1 (gene 134), sequence (P30542 whole entry, looked up): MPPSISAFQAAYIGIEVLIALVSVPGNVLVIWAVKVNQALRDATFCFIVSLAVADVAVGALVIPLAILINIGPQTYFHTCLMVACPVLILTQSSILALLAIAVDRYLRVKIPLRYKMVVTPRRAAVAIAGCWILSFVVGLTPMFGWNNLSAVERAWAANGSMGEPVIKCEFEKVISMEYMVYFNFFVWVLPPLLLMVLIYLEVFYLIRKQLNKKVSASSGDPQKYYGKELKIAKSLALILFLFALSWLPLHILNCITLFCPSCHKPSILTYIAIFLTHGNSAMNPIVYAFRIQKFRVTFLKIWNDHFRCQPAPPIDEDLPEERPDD
# How it was run: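 Radioligand competition binding on human cortical membranes, 1 h after compound addition; bound radioactivity read by filtration and scintillation counting. Loss of signal versus DMSO baseline scored as displacement; primary screen duplicate at 25 uM, actives retested in concentration series.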
# [10] = target: rat Neonicotinoid receptor (NNR), Chrna7 (gene 25302) (UniProt Q05941); assay: NVS_LGIC_rNNR_BungSens: NovaScreen (NVS) Ligand-Gated Ion Channel Assay for rat Neonicotinoid receptor (NNR) (AID 2283315)
# rat Neonicotinoid receptor (NNR), Chrna7 (gene 25302), sequence (Q05941 whole entry, looked up): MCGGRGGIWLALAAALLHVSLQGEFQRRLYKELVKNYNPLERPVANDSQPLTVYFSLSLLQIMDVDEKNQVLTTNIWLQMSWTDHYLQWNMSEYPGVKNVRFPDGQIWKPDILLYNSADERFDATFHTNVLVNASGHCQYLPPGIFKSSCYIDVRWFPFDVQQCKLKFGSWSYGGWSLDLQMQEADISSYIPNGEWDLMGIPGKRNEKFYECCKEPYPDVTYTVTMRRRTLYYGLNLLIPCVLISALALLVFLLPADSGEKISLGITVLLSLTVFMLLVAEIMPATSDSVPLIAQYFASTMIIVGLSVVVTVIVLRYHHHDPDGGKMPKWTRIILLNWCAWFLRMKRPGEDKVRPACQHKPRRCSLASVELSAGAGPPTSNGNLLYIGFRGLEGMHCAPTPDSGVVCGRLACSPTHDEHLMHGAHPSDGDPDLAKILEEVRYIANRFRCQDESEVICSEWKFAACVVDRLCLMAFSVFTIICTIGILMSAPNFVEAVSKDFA
# Description: NVS_LGIC_rNNR_BungSens is a biochemical, single-readout assay that uses extracted gene-proteins from Rat cortical membranes in a tissue-based cell-free assay. Measurements were taken 2.5 hours after chemical dosing in a 48-well plate.NVS_LGIC_rNNR_BungSens is one of one assay component(s) measured or calculated from the NVS_LGIC_rNNR_BungSens assay. It is designed to make measurements of radioligand binding, a form of binding reporter, as detected with scintillation counting signals by Filter-based radiodetection technology.Data from the assay component NVS_LGIC_rNNR_BungSens was analyzed into 1 assay endpoint. This assay endpoint, NVS_LGIC_rNNR_BungSens, was analyzed in the positive analysis fitting direction relative to DMSO as the negative control and baseline of activity. Using a type of binding reporter, loss-of-signal activity can be used to understand changes in the binding as they relate to the gene Chrna7. Furthermore, this assay endpoint can be referred to as a primary readout, because the performed assay has only produced 1 assay endpoint. To generalize the intended target to other relatable targets, this assay endpoint is annotated to the ion channel intended target family, where the subfamily is ligand-gated ion channel. […]
smiles,measurement,setting,value
CN(C)C(=O)Nc1ccc(Oc2ccc(Cl)cc2)cc1,outcome,[1],inactive
same,outcome,[2],inactive
CC(C)(C)CC(C)(C)c1ccc(OCCOCC[N+](C)(C)Cc2ccccc2)cc1,AC50,[1],4.14 µM (active)
COc1ccc(CCN2CCC(Nc3nc4ccccc4n3Cc3ccc(F)cc3)CC2)cc1,outcome,[3],inactive
same,AC50,[4],3.04 µM (active)
same,AC50,[2],0.227 µM (active)
CCCCN(CCCC)C(=O)N(CCCC)CCCC,outcome,[4],inactive
CCCCCCCCCCCCCCCC(=O)OC/C=C(C)/C=C/C=C(C)/C=C/C1=C(C)CCCC1(C)C,outcome,[5],inactive
same,AC50,[6],34.7 µM (active)
same,outcome,[7],inactive
CC(C)CC(C)CC(O)CC(C)C (stereo not drawn),outcome,[2],inactive
CCC(C)=O,outcome,[4],inactive
CC(C)Nc1nc(N)nc(Cl)n1,AC50,[5],15.6 µM (active)
COCCc1ccc(OCC(O)CNC(C)C)cc1 (stereo not drawn),outcome,[5],inactive
same,outcome,[6],inactive
CN(C)C(=S)SC(=S)N(C)C,AC50,[3],30.8 µM (active)
same,AC50,[6],30.8 µM (active)
same,AC50,[1],1.59 µM (active)
ClC(c1ccccc1)(c1ccccc1)c1ccccc1,outcome,[5],inactive
same,outcome,[6],inactive
same,outcome,[7],inactive
O=C1OC[C@H](Cc2cccc(O)c2)[C@H]1Cc1cccc(O)c1,AC50,[3],5.5 µM (active)
C=CCOC(=O)CCCCCC,outcome,[6],inactive
CC(C)(N=C=O)c1cccc(C(C)(C)N=C=O)c1,AC50,[3],36.7 µM (active)
same,AC50,[6],43.7 µM (active)
same,outcome,[1],inactive
same,AC50,[7],32.8 µM (active)
NC(=S)NNC(N)=S,outcome,[1],inactive
same,outcome,[7],inactive
O=C1c2ccccc2C(=O)c2c(O)ccc(O)c21,outcome,[8],inactive
COC(=O)c1ccc([N+](=O)[O-])cc1,outcome,[8],inactive
same,outcome,[2],inactive
Nc1ccc(Cl)c([N+](=O)[O-])c1,outcome,[5],inactive
COc1ccc(OC)c(N=Nc2c(O)ccc3ccccc23)c1,AC50,[1],25 µM (active)
Cc1cc(CCC(=O)OCCOCCOCCOC(=O)CCc2cc(C)c(O)c(C(C)(C)C)c2)cc(C(C)(C)C)c1O,AC50,[2],0.23 µM (active)
C=C(C)C(=O)OCC(CC)(COC(=O)C(=C)C)COC(=O)C(=C)C,AC50,[9],24.6 µM (active)
same,AC50,[4],24.6 µM (active)
CN(c1nccc(=O)[nH]1)C1CCN(c2nc3ccccc3n2Cc2ccc(F)cc2)CC1,outcome,[3],inactive
same,outcome,[6],inactive
same,outcome,[4],inactive
same,AC50,[2],0.761 µM (active)
CCOC(=O)CN,outcome,[6],inactive
CCCCSCCCC,outcome,[6],inactive
CCCCOCC,outcome,[6],inactive
C[C@@H]1CCN(C(=O)[C@H](CCCN=C(N)N)NS(=O)(=O)c2cccc3c2NC[C@H](C)C3)[C@@H](C(=O)O)C1,AC50,[6],17 µM (active)
[O-]n1ccccc1=S.[O-]n1ccccc1=S.[Zn+2],AC50,[1],9.86 µM (active)
same,AC50,[7],0.104 µM (active)
CC(=O)Nc1ccc(C(=O)CCl)cc1,AC50,[2],10.7 µM (active)
C=CC(C)C#N (stereo not drawn),outcome,[10],inactive
CCC1CCCCC1,outcome,[6],inactive
Oc1c(Cl)cc(Cl)c(Cl)c1Cc1c(O)c(Cl)cc(Cl)c1Cl,AC50,[5],5.67 µM (active)
same,outcome,[2],inactive
same,AC50,[7],6.76 µM (active)
